Experiment [1] is described as follows: qHTS assay for small molecule agonists of the p53 signaling pathway (AID 651631; calls by dose curve; also: nearly all actives have a fitted effect of over 15% in size; also: potency is read from the fitted curve at half-maximal effect). The method, boiled down: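 HCT-116 cells carrying a stable p53 response element–beta-lactamase reporter were plated, rested 5 h at 37 °C, then exposed to compound in DMSO for 16 h at 37 °C; reporter activity was read as FRET substrate fluorescence after 2 h at room temperature.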
In general terms: Quantitative high-throughput screening tests each substance at several concentrations.

Experiment [2] is described as follows: qHTS assay for small molecules that induce genotoxicity in human embryonic kidney cells expressing luciferase-tagged ATAD5 (AID 651632). Also: nearly all actives have a fitted effect of over 15% in size. Also: potency is read from the fitted curve at half-maximal effect. The method, boiled down: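 A rise in luciferase signal from ATAD5-tagged HEK293T cells marks genetic stress. Cells were exposed to compounds for 16 hr at 37C, 5% CO2, then luciferase was quantified after a 30 min room-temperature incubation with Amplite.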

The nature of experiment [3]: qHTS assay for small molecule agonists of the p53 signaling pathway - cell viability (AID 651633; calls by dose curve; also: series mostly up to about 83 µM; nearly all actives have a fitted effect of over 30% in size). The method, boiled down: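 p53RE-bla cells were treated with compound for 16 hours at 37 C. Cytotoxicity was then measured as CellTiter-Glo luminescence after 30 min at room temperature.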
The nature of experiment [4]: qHTS assay for small molecules that induce genotoxicity in human embryonic kidney cells expressing luciferase-tagged ATAD5 - cell viability (AID 651634; calls by dose curve; also: nearly all actives have a fitted effect of over 25% in size; also: potency is read from the fitted curve at half-maximal effect). The method, boiled down: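 Cytotoxicity counter-readout: after 15.5 hr compound treatment at 37C, live-cell protease activity in ATAD5-luciferase HEK293T cells measured by CellTiter-Fluor fluorescence, 30 min development at 37C.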

A short description of experiment [5]: qHTS assay for small molecule disruptors of the mitochondrial membrane potential - cell viability (AID 720634; calls by dose curve;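 also: human HepG2 liver cancer cells; series mostly up to about 83 µM; nearly all actives have a fitted effect of over 20% in size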). The method, boiled down:
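Cytotoxicity was quantified from ATP content by CellTiter-Glo luminescence in the same wells as the MMP dye read-out. HepG2 (2,000 cells/well) were plated overnight and exposed to compounds for 1 hr at 37 C.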

Experiment [6] in a line: qHTS assay for small molecule disruptors of the mitochondrial membrane potential (AID 720635). Also: potency is read from the fitted curve at half-maximal effect. The method, boiled down: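 HepG2 cells exposed to compound 1 hr at 37C, then Mito-MPS dye 30 min. Ratio read of aggregate (540/590 nm) versus monomer (490/535 nm) fluorescence.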
A short description of experiment [7]: qHTS assay to test for compound auto fluorescence at 590 nm (red) in HepG2 cells (AID 720674). An outline of the steps: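 HepG2 cells, 2,000 per well in MEM with 10% FBS, attached overnight at 37 C, then got 23 nL compound or DMSO. After 1 hr at 37 C, 5% CO2, red fluorescence was read at 540/590 nm against Rose Bengal sodium as reference.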
Experiment [8] is described as follows: qHTS assay to test for compound auto fluorescence at 535 nm (green) in HepG2 cells (AID 720675).
Experiment [9] in a line: qHTS assay to test for compound auto fluorescence at 460 nm (blue) in HEK293 cells (AID 720678). The method, boiled down:
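HEK293 cells (2,000/well, medium with 10% dialyzed FBS) attached 4-5 hr, then exposed to compound overnight at 37C, 5% CO2. Blue fluorescence read at 405/460 nm, with triamterene as reference fluorophore.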

Experiment [10] is described as follows: qHTS assay to test for compound auto fluorescence at 590 nm (red) in HEK293 cells (AID 720679). The method, boiled down: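 HEK293 cells (2,000/well, 10% dialyzed FBS) attached 4-5 hr, then dosed with compound or DMSO and incubated overnight at 37C, 5% CO2. Red fluorescence read at 540/590 nm, Rose Bengal sodium as reference fluorophore.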

Molecules are shown by their SMILES. Values without a mark were called inactive. Results filed as inconclusive are left out. Active and inactive are the calls of the source. Unless noted, calls follow the shape of the dose curve; as a rule, active = well fitted curve in the direction sought with a large enough effect in the repeat runs; inconclusive = weak or mixed curves; inactive = no such curve, though single readings can be large; an effect the other way counts as inactive or inconclusive.
% is scaled to controls: 0 for no effect and ±100 for the full control effect.

In the case of `NCCNCCO`, the Potency result in [1], in experiment [2], in experiment [3], in [4], in [5] and in experiment [6] was “inactive” throughout. Further, the Potency entry in experiment [9] is “inactive”. Moreover, the molecule was called inactive in experiment [7], in experiment [8] and in experiment [10].
With `NC(=O)c1ccncc1`, the Potency entry in experiment [1], in [2], in experiment [3], in experiment [4], in experiment [5] and in experiment [6] was “inactive” in each case. In addition, the Potency entry in [9] was “inactive”. Moreover, the molecule was called inactive in experiment [7], in [8] and in experiment [10].
As for `CC1CC(C)C(=O)C1=O` (stereo not given), the Potency result in experiment [1], in experiment [2], in [3], in [4], in experiment [5] and in experiment [6] was “inactive” throughout. Moreover, the Potency entry in experiment [9] is “inactive”. Besides, the molecule was called inactive in experiment [7], in [8] and in [10].
`CCCCCCCCCI`: the Potency result in experiment [1], in experiment [2], in [3], in [4], in experiment [5] and in experiment [6] was “inactive” in each case. Further, in experiment [9], the Potency result was “inactive”. The outcome in experiment [7], in [8] and in experiment [10] was inactive.
Turning to `CCCC(=O)C(=O)O`, the Potency entry in experiment [1], in experiment [2], in experiment [3], in [4], in experiment [5] and in experiment [6] was “inactive” in each case. In addition, the Potency entry in [9] is “inactive”. Besides, the molecule was classed as inactive in experiment [7], in experiment [8] and in experiment [10].
As to `CC(C)Nc1cccnc1N1CCN(C(=O)c2cc3cc(NS(C)(=O)=O)ccc3[nH]2)CC1`, the Potency result in [1], in experiment [2], in experiment [3], in [4] and in experiment [5] was “inactive” throughout. Moreover, the Potency in experiment [6] was 26.6 µM (active). Further, the call in [7], in [8] and in [10] was inactive.
Take `O=C1c2ccccc2C(=O)C1c1ccc(Br)cc1`: the Potency result in [1], in [2], in [3], in experiment [4], in [5] and in [6] was “inactive” in each case. Also, the molecule was classed as inactive in experiment [7] and in experiment [10].
Regarding `Cc1ccc(C(C)(C)O)cc1`, the Potency result in [1], in experiment [2], in experiment [3], in experiment [4], in experiment [5] and in [6] was “inactive” throughout. Further, the Potency result in experiment [9] is “inactive”. The molecule was classed as inactive in experiment [7], in experiment [8] and in experiment [10].
For `Cc1ccc(CO)cc1`, the Potency entry in experiment [1], in experiment [2], in [3], in [4], in experiment [5] and in experiment [6] was “inactive” each time. In experiment [9], the Potency result is “inactive”. Also, the outcome in experiment [7], in [8] and in [10] was inactive.
With `CC1(C)[C@@H](OC(=O)CCC(=O)O)CC[C@]2(C)[C@H]3C(=O)C=C4[C@@H]5C[C@@](C)(C(=O)O)CC[C@]5(C)CC[C@@]4(C)[C@]3(C)CC[C@@H]12`, the Potency result in [1], in experiment [2], in experiment [3], in experiment [4], in experiment [5] and in experiment [6] was “inactive” each time. Also, the fluorescence, relative to Rose Bengal in experiment [7] is -0.342% [at 18.6 µM]. The fluorescence, % of fluorescein control in experiment [8] is -0.0594% [at 18.6 µM]. The fluorescence, % of triamterene in [9] is 0.0377% [at 18.6 µM]. The fluorescence, % of fluorescent control in [10] was 0.163% [at 18.6 µM].
Take `O=Cc1c2ccccc2c(Cl)c2ccccc12`: the Potency result in experiment [1], in experiment [2], in [3], in experiment [4], in experiment [5] and in [9] was “inactive” in each case. The Potency in experiment [6] is 8.42 µM (active). The molecule was classed as inactive in experiment [7], in [8] and in experiment [10].
On to `O=C1NCCN1CCO`, for which the Potency entry in experiment [1], in experiment [2], in [3], in [4], in experiment [5] and in experiment [6] was “inactive” throughout. Moreover, in [9], the Potency result was “inactive”. In addition, the call in experiment [7], in experiment [8] and in experiment [10] was inactive.
Consider `CC[C@]1(O)C[C@H]2CN(CCc3c([nH]c4ccccc34)[C@@](C(=O)OC)(c3cc4c(cc3OC)N(C=O)[C@H]3[C@@](O)(C(=O)OC)[C@H](OC(C)=O)[C@]5(CC)C=CCN6CC[C@]43[C@@H]65)C2)C1`, for which the Potency in experiment [1] was 0.0084 µM (active); in [2], 0.75 µM (active); in experiment [4], 0.0473 µM (active); in experiment [6], 3.76 µM (active). Further, the Potency result in [3] and in [5] was “inactive” each time. For the same molecule, the outcome in [7], in experiment [8] and in experiment [10] was inactive.
As to `CC1(C)S[C@@H]2[C@H](NC(=O)C(c3ccccc3)S(=O)(=O)O)C(=O)N2[C@H]1C(=O)O` (stereo not given in full), the Potency result in experiment [1], in experiment [2], in experiment [3], in experiment [4], in [5] and in [6] was “inactive” throughout. Also, the Potency result in [9] was “inactive”. Also, the result in experiment [7], in [8] and in experiment [10] was inactive.
Regarding `CCCCCCC(C)(C)C(=O)O`, the Potency entry in experiment [1], in [2], in experiment [3], in experiment [4], in experiment [5] and in [6] was “inactive” throughout. In [9], the Potency entry is “inactive”. Besides, the molecule was called inactive in [7] and in experiment [10].
As to `O[C@@H]1CO[C@H]2[C@@H]1OC[C@@H]2O`, the Potency result in experiment [1], in experiment [2], in [3], in experiment [4], in [5] and in experiment [6] was “inactive” in each case. Moreover, the result in experiment [10] was inactive.
Consider `CCCCCC[C@@H](O)C/C=C\CCCCCCCC(=O)OCC(O)CO` (stereo not given in full), for which the Potency result in [1], in experiment [2], in [3], in experiment [4] and in experiment [5] was “inactive” throughout. Besides, the molecule was classed as inactive in [7], in experiment [8] and in experiment [10].
On to `CC(O)c1ccccc1` (stereo not given), for which the Potency entry in experiment [1], in experiment [2], in [3], in experiment [4], in experiment [5] and in experiment [9] was “inactive” in each case. Besides, the molecule was classed as inactive in experiment [7] and in [10].
On to `O=C(O)CCC(=O)C(=O)O`, for which the Potency entry in experiment [1], in experiment [2], in experiment [3], in experiment [4], in experiment [5] and in experiment [6] was “inactive” in each case. For the same molecule, in experiment [9], the Potency result is “inactive”. Moreover, the outcome in experiment [8] and in [10] was inactive.
With `O=C(/C=C/c1ccc(O)c(O)c1)O[C@@H]1C[C@@](OC(=O)/C=C/c2ccc(O)c(O)c2)(C(=O)O)C[C@@H](O)[C@@H]1O`, the Potency entry in experiment [1], in experiment [2], in experiment [3], in [4], in experiment [5] and in experiment [9] was “inactive” throughout. Besides, the molecule was called inactive in experiment [7] and in experiment [10].
For the molecule `CC(=O)OCCN(CCOC(C)=O)c1ccc(N=Nc2ccc([N+](=O)[O-])cc2C#N)cc1`, the Potency result in experiment [1], in [2], in experiment [3] and in experiment [9] was “inactive” throughout. Besides, the Potency in experiment [4] is 61.1 µM (active); in experiment [6], 6.86 µM (active). The outcome in [7], in experiment [8] and in experiment [10] was inactive.
Turning to `CCC(=O)OC`, the Potency result in [1], in experiment [2], in experiment [3], in experiment [4], in experiment [5] and in experiment [9] was “inactive” throughout. The molecule was classed as inactive in [8] and in experiment [10].
For the molecule `CCC1(CO)COCOC1`, the Potency entry in experiment [1], in experiment [2], in [3], in [4] and in experiment [5] was “inactive” each time. Moreover, the call in [7], in experiment [8] and in experiment [10] was inactive.

Source of the values: PubChem BioAssay (Tox21).
